MLLE-PAM2 inh: inhibitors of microRNA-mediated deadenylation, human PABP1 MLLE binding; inhibition, % at 20 µM; GST-MLLE / FITC-PAM2 fluorescence polarization; hit rate 0.36% among 360,000; AID 588489; P11940; in the data active = inhibition above about 35%, passing the limit was not always enough;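 also: plate controls were DMSO wells with GST-MLLE for no effect and wells lacking GST-MLLE protein for full effect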
PABP FP inh: blocks human PABP binding to poly(A) RNA; AID 2014; fluorescence polarization; P11940; hit rate 1% among 290,000; calls only at 35 µM;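 also: calls also rest on retests at 20 µM and on dose response follow-up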
14-3-3 Bad inh: disrupts binding of bovine 14-3-3 zeta to phospho-Bad peptide; TR-FRET 14-3-3zeta/Dy647-pBad peptide displacement, 1 h; P63103; hit rate 0.71% among 220,000; AID 781; inhibition, % at 21.7 µM;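 active = inhibition above about 70%, limit read from the data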;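 also: 0% = full 14-3-3 plus peptide FRET controls and 100% = background without 14-3-3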
Target sequence (P63103 whole entry, looked up): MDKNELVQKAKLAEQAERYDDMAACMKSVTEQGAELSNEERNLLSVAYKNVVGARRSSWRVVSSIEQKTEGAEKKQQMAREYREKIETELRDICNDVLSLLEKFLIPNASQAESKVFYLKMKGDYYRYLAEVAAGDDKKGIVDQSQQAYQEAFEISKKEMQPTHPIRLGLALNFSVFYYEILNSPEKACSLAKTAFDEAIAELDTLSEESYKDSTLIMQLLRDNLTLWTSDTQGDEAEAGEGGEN
eIF4E-4G inh: eIF4E/eIF4G interaction inhibition in translation initiation; TR-FRET eIF4E-eIF4GI(517-606) binding, 2 h; hit rate 0.37% among 220,000; inhibition, % at 21.7 µM; P63073+Q04637;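 active = inhibition above about 30%, limit read from the data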;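 also: 0% = full FRET control wells and 100% = background wells lacking eIF4GI fragment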
eIF4H inh: inhibitors of RNA binding by human eIF4H; Q15056; eIF4H fluorescence polarization binding assay; hit rate 0.94% among 290,000; inhibition, % at 35 µM;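 also: calls also rest on retests at 20 µM and on dose response follow-up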
* hit, by the source's call; i = inactive; ? = inconclusive; . = not tested or not shown; + = active, no number; [ ] = remark or other dose. Shown are actives, neighbours in structure and some others; about 1.9% of the full set was active somewhere. Unless noted, no rule for the calls is given here.

SMILES | MLLE-PAM2 inh | PABP FP inh | 14-3-3 Bad inh | eIF4E-4G inh | eIF4H inh
CN(C)CCCNc1cc(C(C)(C)C)nc2c(-c3ccc(Cl)cc3)cnn12 | 2 | i | 79* | 36* | 12
CC(=O)c1ccc2c(c1)C1C=CCC1C(C(=O)O)N2 (centres undefined) | 18 | + | 65 | 31* | 101*
CC(C)c1ccc(CN2CCC(C(=O)NCc3cccnc3)CC2)cc1 | 2 | i | 74* | 75* | -10
Nc1nc(N2CCN(c3ccc(Cl)cc3)CC2)n[nH]1 | -14 | i | -22 | 1 | -3
Cc1cc(SCC(=O)NCC(c2cccs2)N2CCOCC2)c(C)cc1Br (centres undefined) | -11 | . | . | . | .
O=C(CSc1n[nH]c(-c2ccc(Br)cc2)n1)N1CCOCC1 | -25 | . | . | . | .
COC(=O)c1ccc(/C=N/N2CCN(Cc3ccc(Cl)cc3)CC2)cc1 | -2 | i | -14 | -7 | -8
CC(=O)Nc1nc2n(n1)C(c1ccc(F)cc1)C=C(c1ccccc1)N2 (centres undefined) | 34 | i | 31 | 4 | -8
COc1ccc(-c2csc(NC(=O)CSc3nc(SC)ns3)n2)cc1 | 10 | i | -21 | -6 | -8
COc1ccc(CN2C(=O)/C(=C/c3ccc(-c4ccc(Cl)c(C(=O)O)c4)o3)SC2=S)cc1 | . | i | 77* | 65* | ?
NC(=S)N/N=C/c1coc2c(ccc3ccccc32)c1=O | -7 | i | 89*[fluorescence artefact?] | 10 | -1
COc1cccc(/C=C/C(=O)c2c(O)cc(C)oc2=O)c1O | 5 | i | -4 | 0 | -10
c1ccc(CSc2nc3ccccc3[nH]2)cc1 | -12 | i | -2 | -3 | 8
Cc1cc(C(=O)CN2C(=O)C(=O)N(CCC3=CCCCC3)C2=O)c(C)n1C | 1 | . | . | . | .
N#Cc1ccc(N=c2ssnc2Cl)cc1 | 24 | i | 31 | 26 | -6
CC(C)c1nc(SCC(=O)c2ccc(F)cc2)c2ccccc2n1 | 37* | i | 5 | 6 | -4
NS(=O)(=O)c1ccc(NC(=S)NC(=O)/C=C/c2ccco2)cc1 | 4 | i | 1 | 4 | 85*
CC(C)(C)c1ccc(-c2nc3n(c(=O)c2C#N)CCS3)cc1 | -1 | i | 0 | 5 | -20
O=C(Cc1nnc(NC(=O)c2ccccc2)s1)N/N=C/c1ccc(O)cc1 | -15 | i | . | . | 25
O=S1(=O)CCC(NC(=S)SCCOc2ccccc2)C1 (centres undefined) | 40* | i | -19 | 0 | 0
Cc1ccc(S(=O)(=O)N2CCN(CC(=O)N/N=C\C(Cl)=C\c3ccccc3)CC2)cc1 | 8 | i | -3 | -2 | -1
CCCC[C@@H]1C=C(C(=O)O)[C@H](c2ccc(Br)cc2)N1S(=O)(=O)c1ccc(C)cc1 | -13 | . | . | . | .
CO/N=C\Cc1oc(=O)c(NC(=O)c2ccccc2)cc1C(=O)OC | -1 | + | . | . | 81*
COc1ccc(CC(=O)Nc2cccnc2)cc1 | 10 | i | . | . | -1
CCOC(=O)c1cc2c(ccn2C)n1CC(=O)N(Cc1ccccc1)c1ccccc1 | 41* | i | -18 | -4 | 12
SMILES | MLLE-PAM2 inh | PABP FP inh | 14-3-3 Bad inh | eIF4E-4G inh | eIF4H inh
Cc1ccsc1C(=O)OCC(=O)NC1CCCC1 | -11 | . | . | . | .
CCN(CC)CC(=O)Nc1c2c(nc3ccccc13)N(C)CC2 | -6 | i | . | . | 6
CCC1=NN2C(=N)/C(=C\c3cccn3-c3cccc(Cl)c3)C(=O)N=C2S1 | -7 | i | -16 | 1 | 19
CC(NC(=O)c1ccncc1)C(c1cccs1)N1CCOCC1 (centres undefined) | -6 | i | -2 | 1 | -12
CCNCC(O)COCC(O)CNCC (centres undefined) | 7 | i | 4 | 46* | -11
CCOc1ccc(NC(=O)CCN2C(=S)NC(C)(C)CC2C)cc1 (centres undefined) | -49 | + | -16 | -2 | 5.7*
CCC(=O)Nc1nc(NCc2ccccc2OC)n(-c2ccccc2)n1 | -7 | i | . | . | -7
O=C(CSc1nnc2c(n1)[nH]c1ccccc12)Nc1ccc2c(c1)OCO2 | 37* | i | 22 | -10 | 10
c1coc(-c2nn3c(Cn4nnc5ccccc54)nnc3s2)c1 | 38* | i | 6 | -2 | 5
O=C(Nc1cccc(C(F)(F)F)c1)c1cccnc1N1CCN(CCO)CC1 | -2 | i | -7 | -3 | -1
O=C1CC(c2ccco2)CC(O)=C1C=NCCN1CCNCC1 (centres undefined) | -2 | + | 3 | -1 | 95*
O=C(CCCN1C(=O)/C(=C\c2ccccc2)SC1=S)Nc1cccc(C(=O)O)c1 | 11 | i | . | . | 0
CCCc1c(C)[nH]c2ccc(C(=O)O)cc2c1=S | 17 | + | 26 | 3 | 56*
CCc1ccc(S(=O)(=O)N2CCN(C(=O)c3cccnc3)CC2)cc1 | -20 | i | . | . | 6
Cc1oc(-c2ccc(Cl)cc2)[n+]([O-])c1C | -7 | i | 84* | 2 | -11
CCOC(=O)C1=CCN(S(=O)(=O)c2ccc(C)cc2)C1c1cccs1 (centres undefined) | 9 | . | . | . | .
O=C(CN1C(=O)NC2(CCCC2)C1=O)N1CCN(S(=O)(=O)c2ccccc2[N+](=O)[O-])CC1 | -16 | . | . | . | .
Cc1ccc(Cl)cc1NC(=O)COC(=O)c1ccc(COc2ccc3c(C)cc(=O)oc3c2)cc1 | . | i | 78* | 25 | -11
O=C(Nc1nccs1)c1cc(-c2ccccc2)nc2ccccc12 | 5 | i | 26 | 4 | -12
Cc1ccc(-c2sc(-c3cccnc3)nc2CC(=O)O)cc1 | -2 | i | 75* | 0 | 4
Cc1c(C(=O)Nc2ccccc2)cn2c(nc3ccccc32)c1C#N | -17 | i | 6 | 1 | -6
O=c1c(CN2CCN(c3ccccn3)CC2)coc2ccccc12 | -1 | i | -1 | 1 | 11
Cc1ccc(-n2c(-c3ccc(Cl)cc3)c[n+]3c2CCC3)cc1 | 2 | i | -1 | 94* | -1
CC1CCN(C(=O)CSc2nncn2-c2ccccn2)CC1 | 39* | i | -1 | -6 | -8
COCc1cc(C)nc(SCC(=O)Oc2ccc(Cl)cc2)c1C#N | 8 | + | -4 | -2 | +
Cc1ccc(CSc2nnc(SCC(=O)N/N=C/c3ccccc3OCC(=O)O)s2)cc1 | -49 | i | 10 | 5 | 21
O=c1[nH][nH]c(=S)n1C1CCCCC1 | . | i | -3 | 44* | -6
Cc1ccc(OCC(=O)Nc2ccccc2[N+](=O)[O-])c(Br)c1 | 22 | i | 1 | -4 | -4
O=C1C2Sc3[nH]c(=O)sc3C(c3ccccc3)C2C(=O)N1c1ccccc1 (centres undefined) | 21 | i | 37 | 0 | 9
